Among the data in article PMC11006913 are binding signal values, retold here.

Common to all, as to test: PBM; 200 nM protein, PBS
What all share (details): dsDNA, one strand shown

Test [1] has as its target HOXB9 (Homo sapiens, UniProt P17482 171-250, T197M).
Test [2] concerns the target HOXC9 (Homo sapiens, UniProt P31274 178-260, K195R).
Test [3] concerns the target HOXC10 (Homo sapiens, UniProt Q9NYD6 254-340).
Test [4] addresses HOXB9 (Homo sapiens, UniProt P17482 171-250).
For test [5], the target named is HOXC9 (Homo sapiens, UniProt P31274 178-260).
The target in test [6] is HOXD13 (Homo sapiens, UniProt P35453 263-343, T313R).
The target of test [7] is HOXC9 (Homo sapiens, UniProt P31274 178-260, R193K).
Test [8] addresses HOXD13 (Homo sapiens, UniProt P35453 263-343).
For test [9], the target named is HOXC10 (Homo sapiens, UniProt Q9NYD6 254-340, K271E).
The target in test [10] is HOXD13 (Homo sapiens, UniProt P35453 263-343, T313A).
The target of test [11] is HOXB9 (Homo sapiens, UniProt P17482 171-250, R186Q).
Test [12] addresses HOXC9 (Homo sapiens, UniProt P31274 178-260, R222W).
Test [13] addresses ALX3 (Homo sapiens, UniProt O95076 139-225, N203Q).
For test [14], the target named is ALX3 (Homo sapiens, UniProt O95076 139-225).
For another test, the target named is HOXB6 (Homo sapiens, UniProt P17509 132-218, K202E).
HOXB6, sequence (P17509 132-218 K202E): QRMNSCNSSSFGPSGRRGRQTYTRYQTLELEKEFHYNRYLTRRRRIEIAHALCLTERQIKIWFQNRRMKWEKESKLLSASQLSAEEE

HOXC10 (Homo sapiens, UniProt Q9NYD6 254-340, K271E), sequence (Q9NYD6 254-340 K271E): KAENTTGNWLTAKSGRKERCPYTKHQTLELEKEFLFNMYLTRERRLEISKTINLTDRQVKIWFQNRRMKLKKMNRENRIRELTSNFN
HOXD13 (Homo sapiens, UniProt P35453 263-343), sequence (P35453 263-343): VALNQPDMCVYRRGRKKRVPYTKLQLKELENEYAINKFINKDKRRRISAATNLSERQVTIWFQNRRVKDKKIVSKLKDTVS
HOXC9 (Homo sapiens, UniProt P31274 178-260, K195R), sequence (P31274 178-260 K195R): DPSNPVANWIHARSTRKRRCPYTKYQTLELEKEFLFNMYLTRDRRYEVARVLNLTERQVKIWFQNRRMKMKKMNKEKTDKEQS
HOXD13 (Homo sapiens, UniProt P35453 263-343, T313R), sequence (P35453 263-343 T313R): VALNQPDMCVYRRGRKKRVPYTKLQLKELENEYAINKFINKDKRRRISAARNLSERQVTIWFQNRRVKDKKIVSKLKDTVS
HOXB9 (Homo sapiens, UniProt P17482 171-250, T197M), sequence (P17482 171-250 T197M): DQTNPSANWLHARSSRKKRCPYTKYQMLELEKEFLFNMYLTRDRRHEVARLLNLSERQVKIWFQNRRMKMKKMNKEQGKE
HOXC9 (Homo sapiens, UniProt P31274 178-260), sequence (P31274 178-260): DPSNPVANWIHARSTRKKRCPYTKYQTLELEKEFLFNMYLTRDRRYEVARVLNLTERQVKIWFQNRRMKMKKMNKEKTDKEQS
HOXC9 (Homo sapiens, UniProt P31274 178-260, R193K), sequence (P31274 178-260 R193K): as the sequence (P31274 178-260) above, with R16K counted along it
HOXD13 (Homo sapiens, UniProt P35453 263-343, T313A), sequence (P35453 263-343 T313A): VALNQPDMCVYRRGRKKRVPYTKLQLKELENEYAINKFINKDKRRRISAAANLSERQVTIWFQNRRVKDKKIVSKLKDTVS
HOXC10 (Homo sapiens, UniProt Q9NYD6 254-340), sequence (Q9NYD6 254-340): as the sequence (Q9NYD6 254-340 K271E) above, with E18K counted along it
HOXB9 (Homo sapiens, UniProt P17482 171-250, R186Q), sequence (P17482 171-250 R186Q): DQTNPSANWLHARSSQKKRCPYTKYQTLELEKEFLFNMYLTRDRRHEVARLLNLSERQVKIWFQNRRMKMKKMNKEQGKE
HOXC9 (Homo sapiens, UniProt P31274 178-260, R222W), sequence (P31274 178-260 R222W): as the sequence (P31274 178-260) above, with R45W counted along it
HOXB9 (Homo sapiens, UniProt P17482 171-250), sequence (P17482 171-250): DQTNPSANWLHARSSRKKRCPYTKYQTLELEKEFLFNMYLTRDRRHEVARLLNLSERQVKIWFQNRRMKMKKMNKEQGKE
ALX3 (Homo sapiens, UniProt O95076 139-225, N203Q), sequence (O95076 139-225 N203Q): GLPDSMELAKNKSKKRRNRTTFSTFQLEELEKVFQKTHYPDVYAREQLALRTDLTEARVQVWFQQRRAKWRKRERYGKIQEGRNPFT
ALX3 (Homo sapiens, UniProt O95076 139-225), sequence (O95076 139-225): as the sequence (O95076 139-225 N203Q) above, with Q65N counted along it

Take ATAATAAA: the binding signal with HOXB9 [1] is 9.88 upbm affinity estimate (log intensity, higher = more binding, comparable within an allelic series); in the test with HOXC9 [2] it was 12.7 upbm affinity estimate (log intensity, higher = more binding, comparable within an allelic series); in the test with HOXC10 [3], 12.5 upbm affinity estimate (log intensity, higher = more binding, comparable within an allelic series); with HOXB9 [4] it was 11.9 upbm affinity estimate (log intensity, higher = more binding, comparable within an allelic series); with HOXC9 [5], 12.7 upbm affinity estimate (log intensity, higher = more binding, comparable within an allelic series); with HOXD13 [6], 10.8 upbm affinity estimate (log intensity, higher = more binding, comparable within an allelic series). Also, the binding signal with HOXC9 [7] is 12.7 upbm affinity estimate (log intensity, higher = more binding, comparable within an allelic series); with HOXD13 [8] it was 11.8 upbm affinity estimate (log intensity, higher = more binding, comparable within an allelic series); with HOXC10 [9] it was 11.9 upbm affinity estimate (log intensity, higher = more binding, comparable within an allelic series); with HOXD13 [10], 11.6 upbm affinity estimate (log intensity, higher = more binding, comparable within an allelic series); with HOXB9 [11], 11.5 upbm affinity estimate (log intensity, higher = more binding, comparable within an allelic series); in the test with HOXC9 [12], 11.2 upbm affinity estimate (log intensity, higher = more binding, comparable within an allelic series).
With CCATAAAA, the binding signal with HOXB9 [1] was 10 upbm affinity estimate (log intensity, higher = more binding, comparable within an allelic series); with HOXC9 [2], 13.3 upbm affinity estimate (log intensity, higher = more binding, comparable within an allelic series); with HOXC10 [3], 13 upbm affinity estimate (log intensity, higher = more binding, comparable within an allelic series); with HOXB9 [4], 12.8 upbm affinity estimate (log intensity, higher = more binding, comparable within an allelic series); with HOXC9 [5], 13.4 upbm affinity estimate (log intensity, higher = more binding, comparable within an allelic series); with ALX3 [13] it was 8.22 upbm affinity estimate (log intensity, higher = more binding, comparable within an allelic series). Besides, the binding signal in the test with HOXD13 [6] is 11 upbm affinity estimate (log intensity, higher = more binding, comparable within an allelic series); with HOXC9 [7], 13.3 upbm affinity estimate (log intensity, higher = more binding, comparable within an allelic series); with HOXD13 [8], 12.3 upbm affinity estimate (log intensity, higher = more binding, comparable within an allelic series); with HOXC10 [9] it was 12.5 upbm affinity estimate (log intensity, higher = more binding, comparable within an allelic series); in the test with ALX3 [14], 8.99 upbm affinity estimate (log intensity, higher = more binding, comparable within an allelic series); with HOXD13 [10], 12 upbm affinity estimate (log intensity, higher = more binding, comparable within an allelic series). Further, the binding signal in the test with HOXB9 [11] was 12.5 upbm affinity estimate (log intensity, higher = more binding, comparable within an allelic series); with HOXC9 [12] it was 11.6 upbm affinity estimate (log intensity, higher = more binding, comparable within an allelic series).
With CCCTCACC, the binding signal is 8.63 upbm affinity estimate (log intensity, higher = more binding, comparable within an allelic series) in the test with HOXB9 [1]; 9.5 upbm affinity estimate (log intensity, higher = more binding, comparable within an allelic series) with HOXC9 [2]; 9.97 upbm affinity estimate (log intensity, higher = more binding, comparable within an allelic series) with HOXC10 [3]; 8.28 upbm affinity estimate (log intensity, higher = more binding, comparable within an allelic series) in the test with HOXB9 [4]; 9.44 upbm affinity estimate (log intensity, higher = more binding, comparable within an allelic series) with HOXC9 [5]; 9.56 upbm affinity estimate (log intensity, higher = more binding, comparable within an allelic series) with HOXC9 [7]. For the same sequence, the binding signal with HOXC10 [9] was 9.96 upbm affinity estimate (log intensity, higher = more binding, comparable within an allelic series); with HOXB9 [11], 8.43 upbm affinity estimate (log intensity, higher = more binding, comparable within an allelic series); with HOXC9 [12], 9.7 upbm affinity estimate (log intensity, higher = more binding, comparable within an allelic series).
In the case of CATTAAAC, the binding signal with HOXB9 [1] was 9.93 upbm affinity estimate (log intensity, higher = more binding, comparable within an allelic series); with HOXC9 [2] it was 12.5 upbm affinity estimate (log intensity, higher = more binding, comparable within an allelic series); with HOXC10 [3], 12.2 upbm affinity estimate (log intensity, higher = more binding, comparable within an allelic series); in the test with HOXB9 [4] it was 11.8 upbm affinity estimate (log intensity, higher = more binding, comparable within an allelic series); in the test with HOXC9 [5] it was 12.6 upbm affinity estimate (log intensity, higher = more binding, comparable within an allelic series); with HOXC9 [7], 12.6 upbm affinity estimate (log intensity, higher = more binding, comparable within an allelic series). The binding signal with HOXC10 [9] was 11.9 upbm affinity estimate (log intensity, higher = more binding, comparable within an allelic series); in the test with HOXB9 [11], 11.6 upbm affinity estimate (log intensity, higher = more binding, comparable within an allelic series); with HOXC9 [12] it was 10.9 upbm affinity estimate (log intensity, higher = more binding, comparable within an allelic series).
As for AATTTTAT, the binding signal in the test with HOXB9 [1] was 9.84 upbm affinity estimate (log intensity, higher = more binding, comparable within an allelic series); with HOXC9 [2], 12.6 upbm affinity estimate (log intensity, higher = more binding, comparable within an allelic series); in the test with HOXC10 [3], 12.3 upbm affinity estimate (log intensity, higher = more binding, comparable within an allelic series); in the test with HOXB9 [4], 11.9 upbm affinity estimate (log intensity, higher = more binding, comparable within an allelic series); in the test with HOXC9 [5], 12.7 upbm affinity estimate (log intensity, higher = more binding, comparable within an allelic series); with HOXD13 [6] it was 10.7 upbm affinity estimate (log intensity, higher = more binding, comparable within an allelic series). The binding signal is 12.6 upbm affinity estimate (log intensity, higher = more binding, comparable within an allelic series) with HOXC9 [7]; 11.7 upbm affinity estimate (log intensity, higher = more binding, comparable within an allelic series) with HOXC10 [9]; 11.6 upbm affinity estimate (log intensity, higher = more binding, comparable within an allelic series) with HOXB9 [11]; 11.2 upbm affinity estimate (log intensity, higher = more binding, comparable within an allelic series) with HOXC9 [12].
As for CATAAAAG, the binding signal with HOXB9 [1] was 9.76 upbm affinity estimate (log intensity, higher = more binding, comparable within an allelic series); with HOXC9 [2], 12.6 upbm affinity estimate (log intensity, higher = more binding, comparable within an allelic series); in the test with HOXC10 [3], 12.4 upbm affinity estimate (log intensity, higher = more binding, comparable within an allelic series); with HOXB9 [4] it was 12 upbm affinity estimate (log intensity, higher = more binding, comparable within an allelic series); with HOXC9 [5], 12.8 upbm affinity estimate (log intensity, higher = more binding, comparable within an allelic series); with HOXD13 [6], 10.7 upbm affinity estimate (log intensity, higher = more binding, comparable within an allelic series). Also, the binding signal with HOXC9 [7] was 12.7 upbm affinity estimate (log intensity, higher = more binding, comparable within an allelic series); with HOXD13 [8] it was 11.8 upbm affinity estimate (log intensity, higher = more binding, comparable within an allelic series); with HOXC10 [9], 11.8 upbm affinity estimate (log intensity, higher = more binding, comparable within an allelic series); with HOXD13 [10] it was 11.6 upbm affinity estimate (log intensity, higher = more binding, comparable within an allelic series); with HOXB9 [11], 11.7 upbm affinity estimate (log intensity, higher = more binding, comparable within an allelic series); with HOXC9 [12], 11.2 upbm affinity estimate (log intensity, higher = more binding, comparable within an allelic series).
With ATAATAAT, the binding signal in the test with HOXB9 [1] is 9.97 upbm affinity estimate (log intensity, higher = more binding, comparable within an allelic series); with HOXC9 [2], 12.6 upbm affinity estimate (log intensity, higher = more binding, comparable within an allelic series); with HOXB6, 10 upbm affinity estimate (log intensity, higher = more binding, comparable within an allelic series); with ALX3 [13] it was 8.6 upbm affinity estimate (log intensity, higher = more binding, comparable within an allelic series).
On to CATTAAAA, for which the binding signal is 9.91 upbm affinity estimate (log intensity, higher = more binding, comparable within an allelic series) with HOXB9 [1]; 12.6 upbm affinity estimate (log intensity, higher = more binding, comparable within an allelic series) with HOXC9 [2]; 12.1 upbm affinity estimate (log intensity, higher = more binding, comparable within an allelic series) in the test with HOXC10 [3]; 12 upbm affinity estimate (log intensity, higher = more binding, comparable within an allelic series) with HOXB9 [4]; 12.7 upbm affinity estimate (log intensity, higher = more binding, comparable within an allelic series) with HOXC9 [5]; 12.6 upbm affinity estimate (log intensity, higher = more binding, comparable within an allelic series) with HOXC9 [7]. Also, the binding signal with HOXC10 [9] is 11.8 upbm affinity estimate (log intensity, higher = more binding, comparable within an allelic series); in the test with HOXD13 [10] it was 11.6 upbm affinity estimate (log intensity, higher = more binding, comparable within an allelic series); with HOXB9 [11], 11.7 upbm affinity estimate (log intensity, higher = more binding, comparable within an allelic series); in the test with HOXC9 [12], 11 upbm affinity estimate (log intensity, higher = more binding, comparable within an allelic series).
